# This is a sample that favours compounds with a hit; in the whole collection about 11% have one here.
# NIH3T3 tox: Cytotoxic Profiling in NIH 3T3 Cell Line of Diverse Libraries Using Quantitative High-Throughput Screening. NIH 3T3 viability, CellTiter-Glo ATP luminescence, 48-72 h. Potency, µM (titrated, usually from 96.7 µM), without a hit: top-dose activity change, negative = cytotoxicity, hits mostly inhibitors. 4.3% of 94,000 active. AID 1345082, 2018; note: nearly all actives have a fitted effect of over 55% in size
#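 Mouse fibroblast NIH 3T3 cells, 400 per well, received compound via pintool and were incubated for 48 or 72 hr prior to CellTiter-Glo ATP luminescence measurement.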
# NPR1 antag: Natriuretic polypeptide receptor (hNpr1) antagonism - Primary qHTS; Atrial natriuretic peptide receptor 1 (Homo sapiens), P16066; HEK293 hNpr1 GloSensor cGMP, ANP-stimulated luminescence; Potency, µM (series often up to 46.3 µM), without a hit: at the top dose activity change, negative = inhibition, actives largely listed as inhibitors; 1.6% of 76,000 active; AID 1347048, 2019; calls by dose curve; note: nearly all actives have a fitted effect of over 60% in size
#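 HEK293 cells stably expressing human Npr1 and cGMP GloSensor pGS-40F, loaded 2 h with 2% GloSensor reagent, given compound 30 min at room temperature. Luminescence read before and 20 min after 0.1 nM hNppA.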
# FLuc inh: Firefly luciferase inhibition profiling of diverse chemical library using quantitative high-throughput screening | Luciferin 4-monooxygenase (Photinus pyralis), P08659 | purified P. pyralis luciferase, luminescence, biochemical | Potency, µM (doses to about 115 µM), usual class: inhibitors | 2.5% of 76,000 active | AID 1347043, 2019; note: nearly all actives have a fitted effect of over 65% in size
# Target sequence (P08659 whole entry, looked up): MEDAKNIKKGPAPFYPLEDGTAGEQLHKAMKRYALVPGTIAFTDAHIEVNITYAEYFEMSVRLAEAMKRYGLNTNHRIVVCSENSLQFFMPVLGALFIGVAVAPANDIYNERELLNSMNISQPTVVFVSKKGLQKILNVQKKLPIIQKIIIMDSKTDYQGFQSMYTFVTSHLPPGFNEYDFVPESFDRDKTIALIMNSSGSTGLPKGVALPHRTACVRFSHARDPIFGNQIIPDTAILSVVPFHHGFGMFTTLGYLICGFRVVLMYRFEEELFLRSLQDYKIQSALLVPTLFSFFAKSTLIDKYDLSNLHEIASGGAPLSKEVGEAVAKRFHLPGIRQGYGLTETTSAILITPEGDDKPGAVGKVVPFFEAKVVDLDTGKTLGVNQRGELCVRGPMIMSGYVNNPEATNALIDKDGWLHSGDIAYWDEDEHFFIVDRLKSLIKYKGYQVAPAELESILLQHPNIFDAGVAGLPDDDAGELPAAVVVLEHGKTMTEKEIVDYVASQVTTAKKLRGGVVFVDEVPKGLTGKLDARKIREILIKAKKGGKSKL
#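 FLuc 10nM, D-luciferin 10uM, ATP 10uM, Mg acetate 10mM, Tris acetate pH 7.5, Tween/BSA; cpd qHTS; enzyme added last; CCD luminescence.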
# HEK293 tox: Cytotoxic Profiling in HEK 293 Cell Line of Diverse Libraries Using Quantitative High-Throughput Screening; 6.6% of 94,000 active; HEK 293 viability, ATP luminescence (CellTiter-Glo), 48-72 h; AID 1345083, 2018; Potency, µM (series often up to 115 µM), inactives show at the highest dose activity change, negative = cytotoxicity, actives largely listed as inhibitors; note: nearly all actives have a fitted effect of over 60% in size
#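 qHTS cytotoxicity; HEK 293, 250 cells/well; compound pinned; 48 or 72 hr, 37 degree Celsius, 5% CO2, 95% humidity; CellTiter-Glo, 10 min RT; luminescence (ATP).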
# The depositor's hits bear a star; i = inactive; ? = inconclusive; . = no result given; [ ] = remark or other dose. Unless noted, calls come from the whole dose curve; as a rule, active = well fitted curve in the direction sought with a large enough effect; inconclusive = small, poorly fitted or top-dose-only effect, or another doubt; inactive = no such curve, though single readings can be large; an effect the other way counts as inactive or inconclusive. % is set by controls: 0 for no effect and ±100 for the full control effect; potency is the fitted concentration of half-maximal effect.
SMILES,NIH3T3 tox,NPR1 antag,FLuc inh,HEK293 tox
COc1ccc(Nc2ccnc(N3CCCC(C(=O)NCCc4ccc(F)cc4)C3)n2)cc1 (stereo unspecified),25.1µM*,.,.,31.6µM*
Cc1noc(C)c1-c1cc2cc(C(C)C)oc2c(NC2CCOCC2)n1,?,1.5%[70.6 µM],i,100µM*
Cn1cnc2cc(-c3ccc(N4CCOCC4)cc3)cc(C(=O)NCc3cccnc3)c21,89.1µM*,-0.9%[70.6 µM],i,1.2%[172 µM]
COc1ccc(C(=O)N2CCC3(CC2)OC(=O)N(Cc2cccnc2)C3(C)c2ccccc2)cn1 (stereo unspecified),39.8µM*,0.1%,i,i
O=C(Cc1cccc(F)c1)NC1CCN(c2cc(-c3cccs3)[nH]n2)C1 (stereo unspecified),?,-14.7%,i,?
COc1ccc(Nc2ccnc(N3CCN([S+](=O)([O-])c4cccc(C(F)(F)F)c4)CC3)n2)cc1,?,.,.,31.6µM*
CC1CCCN(C(=O)c2cc(-c3ccc(C(F)(F)F)cc3)nc3c2cnn3C)C1 (stereo unspecified),?,.,.,44.7µM*
Cc1noc2c(NCCc3ccccn3)cc(-c3ccccc3)nc12,?,-2.1%[70.6 µM],i,?
Cc1ccc2nc(C3CCCN(Cc4cccc(-c5ccc(F)cc5F)c4)C3)[nH]c(=O)c2c1 (stereo unspecified),?,-25.3%,i,?
Cc1nc(C)c(C(=O)N2CCC(Cn3c(C)cnc3C3CCC3)C2)s1 (stereo unspecified),-14.8%,.,.,?
Cc1ccc(CCN2CCCCC23Cc2ccccc2CN(C(=O)CCC(=O)O)C3)cc1 (stereo unspecified),2.5%,.,.,2.7%
COc1cc(OC)cc(C(=O)NC2CCN(c3cc(-c4ccc(F)cc4)[nH]n3)C2)c1 (stereo unspecified),?,-3.5%,i,?
Cc1cccc(N(C)C(=O)Cn2cccc2-c2nc(-c3ccccc3)no2)c1,?,-2.0%,?,70.8µM*
COc1cc(OC)cc(C(=O)N2CCC(c3n[nH]c(=O)n3-c3ccc(C)cc3)CC2)c1,25.1µM*,13.0%,i,1.5%
c1cn(-c2ccc(-c3nc(C4CCOC4)no3)cc2)cn1 (stereo unspecified),-19.8%,-1.2%,i,-3.8%
COc1ccc(C(=O)N2CCCC(C(=O)N3CCC(c4nc5ncccc5[nH]4)C3)C2)cc1 (stereo unspecified),-20.8%,.,.,-4.2%
C=CCNC(=O)Cc1ccc(N(Cc2ccc(OC)cc2)C(=O)c2ccco2)cc1,-28.9%,-2.7%,i,?
COc1cccc(N2C(=O)NC(=NC3CCCCC3)C23CCN(C(=O)c2ccccc2)C3)c1 (stereo unspecified),-5.8%,-5.2%,i,?
COc1ccc(C(=O)NC2CCN(C(=O)c3cc4c(=O)[nH]c(C)cn4n3)CC2)cc1,-7.7%,-3.3%,i,-25.6%
COc1ccccc1N1CCN(C(=O)C[C@@H]2CCNC[C@@H]2Cc2cc(-c3ccc(F)cc3)on2)CC1,?,-0.7%,i,?
Cc1ccc(C(CC(=O)Nc2ccc(F)cc2)c2c[nH]c3ccccc23)cc1 (stereo unspecified),44.7µM*,-26.2%,i,?
Cc1nc(CCC(=O)N2CCn3nc(C(=O)Nc4ccccc4)cc3C2)n[nH]1,-7.3%,-1.1%,28.2µM*,-23.4%
CC1=C[C@@H](CC#N)[C@H](C(C)C)C[C@H]1CC(=O)NCc1ccc(F)cc1,?,1.4%[70.6 µM],i,89.1µM*
COCC(=O)N1CCCC(C(=O)N2CCC(N3Cc4cccn4C3=O)CC2)C1 (stereo unspecified),i,.,.,0.0%
CCc1nc2c(c(-c3ccc(O)cc3)n1)CCN(Cc1ccc(OC(F)(F)F)cc1)CC2,?,-27.4%,i,?
Cc1ccc(C(=O)NC2CCN(C(=O)c3ccc(-c4cccs4)cc3)CC2)cc1,-36.7%,.,.,?
Cc1ccc(CNC(=O)c2ccc3c(c2)CN(Cc2cc(F)c(F)c(F)c2)CCO3)cc1,?,-1.5%,i,35.5µM*
COc1ccccc1-c1cc(C(=O)NCC2CCCCC2)c2cnn(C)c2n1,-17.1%,.,.,-1.8%
COc1ccccc1Nc1ccnc(N2CCC[C@H]2C(=O)NCc2cccnc2)n1,-17.2%,.,.,?
CC(C)CCN1CCC2(C1)C(=NC1CCCC1)NC(=O)N2c1cccnc1 (stereo unspecified),31.6µM*,.,.,-9.7%
